# Bioassay records as filed in PubChem.
# Compounds with a hit are over-represented: about 19% of the library has one in this group of screens.
# DT40 TDP1 no CPT: qHTS for Inhibitors of human tyrosyl-DNA phosphodiesterase 1 (TDP1): qHTS in cells in absence of CPT | DT40 Tdp1-/- hTDP1 cells, no CPT, ATP luminescence, 48 h | Potency, µM (doses to about 46.2 µM), for the others: at the highest dose activity change, negative = growth inhibition, hits mostly inhibitors | actives 15% (n = 420,000); further: potency means the concentration at half of the fitted maximal effect; nearly all actives have a fitted effect of over 55% in size
#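 Camptothecin absent (DMSO only). Human TDP1-complemented DT40 knockout cells, 400 cells/well, 37 °C for minimum 48 hr; ATP measured via CellTiter-Glo, 30 min dark incubation, luminescence.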
# IL1B secr inh: qHTS for Inhibitors of Inflammasome Signaling: IL-1-beta AlphaLISA Primary Screen; THP-1 LPS/ATP IL-1B secretion, AlphaLISA, 16 h; stronger effect = lower value; activity change, % at 57.5 µM; actives 4.7% (n = 360,000); in the data active means activity change below about -50%; inconclusive means mostly about -30% to -49%
#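 THP-1 cells pretreated 1 hr with compounds (up to 57.5 uM final), then stimulated with LPS (250 ng/mL final) plus ATP (1.25 mM final); secreted IL-1B measured by AlphaLISA after 16 hr, decreased signal indicating inhibition.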
# DT40 TDP1 CPT: qHTS for Inhibitors of human tyrosyl-DNA phosphodiesterase 1 (TDP1): qHTS in cells in presence of CPT; actives 12% (n = 420,000); chicken DT40 Tdp1-/-;hTDP1 cells + 20 nM CPT, ATP luminescence, 48 h; AID 686979, 2013; Potency, µM (series often up to 46.2 µM), inactives show top-dose activity change, negative = growth inhibition, usual class: inhibitors; further: potency means the concentration at half of the fitted maximal effect; nearly all actives have a fitted effect of over 55% in size
#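 Chicken DT40 Tdp1-/- cells stably complemented with human TDP1 were seeded at 400 cells/well in medium containing 20 nM camptothecin, exposed to pin-transferred compounds, and grown at 37 °C for at least 48 hr. Viability was read as ATP luminescence.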
# HT1080 IDH1KD tx: qHTS for induction of synthetic lethality in tumor cells producing 2HG: qHTS for the HT-1080-IDH1KD cell line; Potency, µM (highest dose often 46.1 µM), for inactives: top-dose activity, negative = toxicity, hits mostly cytotoxic; AID 686971, 2013; HT-1080 IDH1 knockdown viability, ATP luminescence, 48 h; actives 2% (n = 360,000);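 further: potency means the concentration at half of the fitted maximal effect; 0% = DMSO wells and -100% = cell-free medium wells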
#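 CellTiter-Glo luminescence after 48 h compound exposure at 37 degrees C of IDH1-knockdown HT-1080 cells in 5% FBS RPMI. %Activity scaled between DMSO wells and cell-free media wells, with curves fitted and assigned curve classes.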
# HT1080-NT tox: qHTS for induction of synthetic lethality in tumor cells producing 2HG: qHTS for the HT-1080-NT fibrosarcoma cell line. HT-1080-NT fibrosarcoma viability, CellTiter-Glo ATP luminescence, 48 h. actives 1.6% (n = 360,000). Potency, µM (titrated, usually from 46.1 µM), without a hit: at the highest dose activity, negative = less viability, actives largely listed as cytotoxic;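 further: NT is the 2HG producing partner of a matched IDH1 knockdown line; potency means the concentration at half of the fitted maximal effect; 0% = DMSO-treated cells and -100% = media-only wells without cells; nearly all actives have a fitted effect of over 55% in size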
#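 Viability of the 2HG-overproducing fibrosarcoma line after 48 hours of compound exposure at 37 degrees C was determined by luminescence with CellTiter-Glo, and concentration-effect curves were then fitted and categorized.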
# * marks the source's active call; other numbers are inactive results; ? = inconclusive; · = no result given; ! = not confirmed by another sample; [ ] = dose if it differs, or a comment. Unless noted, the call rests on the fitted dose curve; in most records, active means well fitted curve in the direction sought with a large enough effect; inconclusive means small, poorly fitted or top-dose-only effect, or another doubt; inactive means no such curve, though single readings can be large; an effect the other way counts as inactive or inconclusive. Unless noted, on the % scale 0 is the no-effect control and ±100 the full control effect.
SMILES,DT40 TDP1 no CPT,IL1B secr inh,DT40 TDP1 CPT,HT1080 IDH1KD tx,HT1080-NT tox
Cc1ccc(-n2c(SCC(=O)N3CC(=O)Nc4ccccc43)nc3ccccc3c2=O)cc1C,-24.7%,0.0,?,-26.9%,-24.1%
CC1CCCN(C(=O)c2ccc(Cl)c(S(=O)(=O)N3CCCCCC3)c2)C1 (configuration not stated),18.4µM*,-7.4,?,?,-12.4%
Cc1nn2c(NCCCN(C)C)c3c(nc2c1-c1ccccc1)CCC3,29.1µM*,-11.0,?,7.5%,2.9%
CC1=NN(C(=O)CCc2ccccc2)C(O)(c2ccncc2)C1 (configuration not stated),16.8%,-4.1,2.9%,4.4%,-12.3%
CCOC(=O)N1CCN(S(=O)(=O)c2ccc(C(=O)Nc3nc4ccc(F)cc4s3)cc2)CC1,6.51µM*,-18.9,8.2µM*,3.0%,1.6%
Cc1ccc(OCCC(=O)OCC(=O)N2CCN(S(=O)(=O)c3ccc(Cl)cc3)CC2)cc1,?,-58.7*,?,-1.8%,4.6%
COc1ccc(NC(=O)C(C)n2nc(C)c3c(C)n(-c4ccccc4)nc3c2=O)cc1Cl (configuration not stated),?,·,-28.4%,·,·
Cc1ccc(S(=O)(=O)N2CCCCC2C(=O)Nc2ccc(N(C)C)cc2)cc1 (configuration not stated),?,-28.6,-20.5%,0.1%,-12.5%
O=C(CCCN1C(=O)/C(=C/c2ccco2)SC1=S)Nc1cccc(C(=O)O)c1,5.8%,10.5,12.4%,3.0%,0.0%
CCOC(=O)c1ccccc1NC(=O)COC(=O)c1ccc(OCC(=O)N2CCOCC2)c(OCC)c1,?,17.2,?,16.1%,0.5%
COc1ccc(C2CC(c3ccc4ccccc4c3)=NN2C(=O)CNC2CCCCC2)cc1 (configuration not stated),13µM*,-50.9*,14.6µM*,?,23.1µM*
CC(=O)c1ccc([N+](=O)[O-])c(CS(=O)(=O)c2ccc(Cl)cc2)c1,8.6%,-11.7,-18.8%,-5.6%,5.8%
CCOc1c2ccc(C(=O)NCc3ccc4c(c3)OCO4)cc2nn1CC,-19.7%,-10.4,-8.7%,8.0%,2.3%
Nc1[nH]c(C(=O)c2ccccc2)c(-c2ccc(F)cc2)c1C(=O)NCCc1c[nH]c2ccccc12,23.1µM*,?,?,2.6%,4.4%
CC(C)OC1=CC(=O)OC(c2cccc(Cl)c2)C1 (configuration not stated),-12.9%,-14.1,-21.9%,5.9%,-0.6%
CC(=O)Nc1ccc(S(=O)(=O)Nc2ccc3c(c2)CCC3)cc1,13µM*,-2.7,-75.1%,-24.8%,-12.0%
Cc1cc(C)cc(Nc2ncnc3c2nc2n3CCCC2)c1,9.2µM*,·,9.2µM*,·,·
COc1cc(C(C)=O)ccc1OCC(O)CN1CCN(c2cc(C)cc(C)c2)CC1 (configuration not stated),16.4µM*,-15.1,?,-15.5%,-6.0%
CO[C@H]1C[C@H](O[C@H]2[C@H](C)[C@@H](O[C@@H]3O[C@H](C)C[C@H](N(C)C)[C@H]3OC(C)=O)[C@@H](C)C[C@]3(CO3)C(=O)[C@H](C)[C@@H](OC(C)=O)[C@@H](C)[C@@H](C)OC(=O)[C@@H]2C)O[C@@H](C)[C@@H]1OC(C)=O,-17.3%[21.1 µM],·,10.9%[21.1 µM],·,·
COc1ccccc1CNCC(O)Cn1c2ccccc2c2ccccc21 (configuration not stated),?,-61.4*,?,?,?
CN(C)S(=O)(=O)c1cccc(NC(=O)CSc2nc3ccccc3n2-c2ccccc2)c1,25.9µM*,-10.9,?,?,-22.8%
Fc1ccccc1N1CCN(c2nnnn2-c2ccccc2)CC1,1.3%,?,-18.1%,-4.6%,-0.8%
O=C1NC(c2ccccc2)Nc2c1sc(=S)n2-c1ccccc1 (configuration not stated),6.51µM*,15.0,-12.3%,-8.7%,-3.7%
COc1ccc(NC(=O)COC(=O)c2ccc(S(=O)(=O)N3CCCCCC3)cc2)c(OC)c1,1.0%,14.5,8.1%,-0.3%,6.9%
Cc1ccc2c(c1)C1(SC(C)C(=O)N1c1ccc(Cl)cc1)C(=O)N2 (configuration not stated),4.11µM*,36.7,6.51µM*,-28.9%,-15.7%
SMILES,DT40 TDP1 no CPT,IL1B secr inh,DT40 TDP1 CPT,HT1080 IDH1KD tx,HT1080-NT tox
CC(C)(C)n1nnnc1C(c1cccs1)N(Cc1cccnc1)Cc1ccccc1Cl (configuration not stated),18.4µM*,-11.8,?,?,?
Cc1c(CCO)c(=O)n2c([nH]c3ccccc32)c1C#N,4.7%,-3.4,-18.5%,-8.0%,-1.8%
Clc1cccc(Cc2c(-c3ccco3)nc3ccc(Br)cn23)c1,23.1µM*,-14.0,?,16.4µM*,?
Cc1nn(CCC(=O)NNC(=S)Nc2ccc(F)cc2)c(C)c1Br,?,16.9,?,-1.0%,0.1%
Cc1nn2c(NCCCN(C)C)c3c(nc2c1-c1ccccc1)CCCC3,?,-21.6,?,?,?
Cc1ccc(S(=O)(=O)NC2=C(N3CCN(c4ccccc4F)CC3)C(=O)c3ccccc3C2=O)cc1,?,-64.0*!,23.1µM*,16.6%,13.7%
Cc1ccn2c(NCc3ccc4c(c3)OCO4)c(-c3ccc(O)cc3)nc2c1,-14.4%,13.2,-12.4%,-6.3%,10.4%
CN(CCc1ccccc1)C(C(=O)c1ccc2c(c1)OCO2)c1nnnn1-c1ccccc1NC(=O)OC(C)(C)C (configuration not stated),16.4µM*,21.1,14.6µM*,-17.7%,-8.2%
COc1ccc(NC(=O)CN(C)CC(=O)c2c(C)[nH]c3ccccc23)cc1,?,4.3,?,-4.4%,-1.9%
Cc1cc(C(=O)N/N=C/c2ccc[nH]2)no1,18.4µM*,-8.2,?,0.0%,2.3%
CC1CCCCC1NC(=O)CN(C)S(=O)(=O)c1cccc2cccnc12 (configuration not stated),?,-16.4,-11.8%,16.4%,-24.9%
O=C(Cc1ccc(Cl)cc1)NC1CCCN(Cc2ccccc2F)C1 (configuration not stated),-5.4%,1.6,-15.8%,0.4%,-0.1%
COc1ccc(C(=O)NCCC2=CCCCC2)cc1,?,-0.4,?,10.5%,-2.5%
O=c1[nH]c(C2CCN(S(=O)(=O)c3ccc4c(c3)OCCO4)CC2)nc2c1nnn2Cc1cccc(F)c1,?,-3.5,?,-11.9%,-8.8%
